TEAD-YAP block: TEAD-YAP interaction inhibition. AID 1259422. HEK-TIYL cells, TEAD-Gal4/YAP UAS-luciferase luminescence. inhibition, % at 9.12 µM. hit rate 1.4% among 640,000; in the data active = inhibition above about 32%;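 note: 0% = median of test compound wells and 100% = reference inhibitor wells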
FBW7 activator: activators of human E3 ligase FBW7. Q969H0. AlphaScreen FBW7–phospho-cyclin E peptide binding, activator screen. normalized activity (activation), % at 26.1 µM. hit rate 0.13% among 650,000. AID 1259310; in the data active = normalized activity above about 1.9%;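 note: purified mutant Fbw7 with reduced substrate affinity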
Target sequence (Q969H0 whole entry, looked up): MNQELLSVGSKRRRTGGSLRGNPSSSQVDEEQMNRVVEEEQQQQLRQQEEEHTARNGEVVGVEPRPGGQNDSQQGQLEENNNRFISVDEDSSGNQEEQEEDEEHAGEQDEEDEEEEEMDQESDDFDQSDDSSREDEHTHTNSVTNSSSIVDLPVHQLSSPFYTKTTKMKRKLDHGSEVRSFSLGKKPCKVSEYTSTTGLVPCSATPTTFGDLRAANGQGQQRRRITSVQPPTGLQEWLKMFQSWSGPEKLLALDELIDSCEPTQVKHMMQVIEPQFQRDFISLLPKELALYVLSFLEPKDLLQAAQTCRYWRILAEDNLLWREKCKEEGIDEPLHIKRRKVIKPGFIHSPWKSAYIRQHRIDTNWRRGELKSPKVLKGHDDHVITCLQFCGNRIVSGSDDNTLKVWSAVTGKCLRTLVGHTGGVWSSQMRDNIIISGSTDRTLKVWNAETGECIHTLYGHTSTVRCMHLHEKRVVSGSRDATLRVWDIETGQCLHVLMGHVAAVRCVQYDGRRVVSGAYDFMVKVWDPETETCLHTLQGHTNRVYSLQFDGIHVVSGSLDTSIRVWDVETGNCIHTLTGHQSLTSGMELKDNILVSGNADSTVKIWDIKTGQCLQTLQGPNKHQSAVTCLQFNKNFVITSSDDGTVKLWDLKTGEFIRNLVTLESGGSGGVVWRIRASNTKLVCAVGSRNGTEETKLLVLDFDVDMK
MITF primary: inhibitors of human MITF. AlphaScreen MITF homodimerization, bead proximity signal. inhibition, % at 2.6 µM. O75030. hit rate 0.91% among 650,000; in the data active = inhibition above about 50%;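 note: 0% = vehicle wells with protein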
GPR151 activ: activates the human receptor GPR151; Q8TDV0; PathHunter beta-arrestin GPR151 cells, luminescence; activation, % at 11.2 µM; hit rate 1% among 650,000; AID 1508602; in the data active = activation above about 4.9%;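 note: 0% = median of compound wells and 100% = cells with positive control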
GPR151 conf act: confirmation of human GPR151 activators; activation, % at 11.2 µM; 6,700 tested, under 10 active; AID 1508609; shares compounds with GPR151 activ; GPR151 PathHunter beta-arrestin cells, luminescence, 90 min; % of EA-reagent control over plate median;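 active = mean percent activation across replicates above the confirmation screen cutoff of 4.91%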
GPR119 ag: activates human GPR119 in a GPR151 counter-screen | hit rate 0.3% among 6,700 | activation, % at 11.2 µM | shares compounds with GPR151 activ | GPR119 PathHunter beta-arrestin cells, luminescence, 90 min; 0 = compound-well median, 100 = enzyme-acceptor control;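 active = mean percent activation in the counterscreen above 29.09%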;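 note: counterscreen on off-target GPR119 to flag nonselective hits from the GPR151 activator screen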
The depositor's hits bear a star; · = no result given. Only some compounds are listed: those with a hit (about 3.5% of all), similar ones and a draw of the others.

SMILES | TEAD-YAP block | FBW7 activator | MITF primary | GPR151 activ | GPR151 conf act | GPR119 ag
O=[N+]([O-])c1c(Nc2ccc(Br)cc2F)ccc2nonc12 | 16 | 0 | 8 | 5.0* | 0 | -7
COc1ccc(-c2csc(/C(C#N)=C/Nc3ccc(F)c([N+](=O)[O-])c3)n2)cc1OC | 1 | 0 | -3 | 5.2* | 3 | 8
CC(=O)c1cccc(-c2nc(C)cc(NCCN3CCOCC3)n2)c1 | -15 | 0 | -4 | 11* | 1 | -1
CCN1CCN(C(=O)CN(C)S(=O)(=O)c2ccc(Br)cc2)CC1 | 13 | 0 | 1 | -3 | · | ·
COc1ccc(N(CC(=O)NCCC(C)C)C(=O)c2snc(C(N)=O)c2N)c(OC)c1 | -9 | 1 | -2 | 0 | · | ·
CCOC(=O)c1c(NC(=O)CNCC(O)CO)sc(C)c1C (stereo unspecified) | -16 | 0 | -11 | 5.3* | 1 | 5
COc1ccccc1C(=O)NC(=O)CSc1cccc[n+]1[O-] | 4 | 0 | -12 | -1 | · | ·
O=C(Nc1cccc(Oc2ccc(C(=O)O)c(C(=O)O)c2)c1)c1ccc(-c2ccccc2)cc1 | 18 | 0 | 2 | 6.9* | 0 | 3
CC1CC(C)CN(C(=O)CN2C(=O)NC(Cc3ccccc3)(Cc3ccccc3)C2=O)C1 (stereo unspecified) | 9 | 0 | 2 | 5.0* | 0 | 13
COc1ccc([N+](=O)[O-])cc1N=Cc1ccc(C#N)cc1 | 1 | 0 | -6 | 5.1* | 0 | 6
COc1ccccc1CCNCc1c(C(=O)O)n(C)c2cc(C)ccc12 | 11 | 0 | -7 | 9.8* | 0 | -6
CC(C)CC(NC(=O)c1ccc(Cl)cc1Cl)C(=O)O (stereo unspecified) | -1 | 0 | 6 | -1 | · | ·
C/C(=N\Nc1ccc(C(F)(F)F)cn1)c1ccc(O)cc1 | -1 | 0 | -8 | 0 | · | ·
Nc1cc(C(=O)OCC(=O)Nc2cccc(S(N)(=O)=O)c2)ccc1Cl | 2 | 0 | 9 | 6.4* | 0 | -3
O=C(Nc1cccc(C(F)(F)F)c1)C1C2CC3OC(=O)C1C3C2 (stereo unspecified) | -2 | 0 | 1 | 6.3* | 1 | 15
CCc1ccc(-c2cc(C(=O)N3CCCCC3)c3ccccc3n2)cc1 | -31 | 0 | 8 | -1 | · | ·
CCCC(=O)Nc1nnc(-c2ccc(Cl)s2)o1 | -21 | 0 | -6 | 1 | · | ·
CC(=O)Nc1cccc(NC(=O)c2sc3cc([N+](=O)[O-])ccc3c2Cl)c1 | -12 | 0 | 14 | 0 | · | ·
O=C1C2CC=CCC2C(=O)N1CC(=O)N1N=C(c2ccc(Cl)cc2)CC1c1ccco1 (stereo unspecified) | 5 | 0 | 10 | 6.6* | 2 | -6
COc1ccc(N(CC(=O)NC(C)(C)C)S(=O)(=O)c2ccc(C)c([N+](=O)[O-])c2)cc1 | 5 | 0 | 8 | 1 | · | ·
Cc1ccc2c(c1)cc(CN(Cc1cccs1)C(=O)c1cccs1)c1nnnn12 | 3 | 0 | 0 | 1 | · | ·
N#CC1=C(S)N(c2ccccc2)C(c2ccco2)NC1=O (stereo unspecified) | -5 | 0 | -3 | 0 | · | ·
Nc1nc(CSc2nnnn2Cc2ccccc2)nc(N2CCOCC2)n1 | -11 | 0 | -2 | 7.6* | 1 | -4
c1cc(NCCN2CCOCC2)nc(-c2ccc(N3CCOCC3)nc2)n1 | 6 | 0 | 11 | 6.1* | 0 | 3
Cc1nn(C)c(C)c1-c1ccc(C(=O)NCc2ccccc2)s1 | -5 | 0 | 2 | 0 | · | ·
SMILES | TEAD-YAP block | FBW7 activator | MITF primary | GPR151 activ | GPR151 conf act | GPR119 ag
Cc1c(-c2ccccc2)sc2nc[nH]c(=O)c12 | -15 | 0 | 7 | 12* | 0 | -8
Cc1ccc(CCNC(=O)CN2CCN(Cc3cccc(C)c3)C2=O)cc1 | 8 | 0 | -4 | 5.5* | 0 | -12
CC(=O)C(Cc1ccccc1)NC(=O)CN(C)Cc1ccc(C(F)(F)F)cc1 (stereo unspecified) | 17 | 0 | -1 | 0 | · | ·
COc1cccc(CN(CCN(C)C)C(=O)[C@@H](Cc2ccc(-c3cn[nH]c3)cc2)NC(=O)C(C)O)c1 (stereo partly specified) | -3 | 0 | 3 | 5.1* | 0 | -6
c1nc(NCCc2ccc3c(c2)OCCO3)c2ccsc2n1 | 39* | 0 | -2 | 5.6* | 2 | 0
COc1ccc(NC(=O)c2cc3cc(OC)ccc3oc2=Nc2ccc(C(=O)O)cc2)c(OC)c1 | -9 | 0 | 10 | 0 | · | ·
COC(=O)C(NC(=O)c1ccc(F)cc1)C12CC3CC(CC(C3)C1)C2 (stereo unspecified) | 6 | 0 | 18 | 1 | · | ·
NC(=O)c1ccc(NC(=O)Cn2cc(S(=O)(=O)Cc3ccccc3)c3ccccc32)cc1 | -4 | 0 | 7 | 0 | · | ·
COc1ccc(S(=O)(=O)N(CC(=O)NC(C)c2ccccc2)c2ccc(Cl)cc2)cc1 (stereo unspecified) | 6 | 0 | 2 | 1 | · | ·
CCCN(CCC)CCNS(=O)(=O)c1ccc2c(c1)oc(=O)n2C | -5 | 0 | 6 | 7.6* | 0 | 8
CCOc1ccc(C(=O)Nc2nc3c(ccc4ccccc43)s2)cc1 | 0 | 0 | 5 | 5.5* | -1 | -3
COc1ccccc1NC(=O)C1C2C=CC(C3CC23)C1C(=O)O (stereo unspecified) | 6 | 0 | 15 | 12* | 0 | 1
Cc1ccc(N(C(=O)CCc2ccccc2)C2C=CS(=O)(=O)C2)cc1C (stereo unspecified) | 9 | 0 | 0 | 5.4* | 0 | 3
COc1ccc(/C(C)=N/NS(=O)(=O)c2ccc(C(C)(C)C)cc2)cc1 | 1 | 0 | -7 | -2 | · | ·
Cc1ccccc1NC(=O)C1C2C=CC(C3CC23)C1C(=O)O (stereo unspecified) | -7 | 0 | 17 | 0 | · | ·
Cc1ccc(C(=O)Nc2cc(C(N)=O)cc(C(N)=O)c2)cc1S(=O)(=O)N1CCCCC1 | -2 | 0 | 11 | 6.4* | 0 | 4
O=C(O)C1CC=C(Cl)CC1C(=O)Nc1ccn[nH]1 (stereo unspecified) | 6 | 0 | -6 | 10.0* | 0 | 0
Cc1cc(C(=O)Nc2ccc(I)c(C)n2)ccc1[N+](=O)[O-] | -28 | 0 | 19 | 0 | · | ·
COCCCN(C(=S)Nc1cccc(Cl)c1)C(C)c1ccncc1 (stereo unspecified) | -5 | 0 | -5 | 5.9* | -1 | 5
O=Cc1cccc(-c2ccc(NCCN3CCOCC3)nc2)c1 | -58 | -1 | 14 | 5.2* | 0 | -1
Cc1ccc(CN2CCNC(=O)C2CC(=O)N2CCCN(c3ncccn3)CC2)o1 (stereo unspecified) | -1 | 0 | -17 | 1 | · | ·
CC(=O)Oc1ccc(C(=O)Nc2nc3c(C)cc(C)cc3s2)cc1 | -5 | 0 | -4 | 1 | · | ·
COc1ccc(-c2noc(N3CCCC(C(=O)NC4CCCc5ccccc54)C3)n2)cc1 (stereo unspecified) | 7 | 0 | -3 | 5.6* | 1 | -2
